Data as given in PubChem BioAssay (NCI).
The panel holds about 83,000 compounds, 20% with a hit somewhere; the sample as a whole holds those more often.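 Activity criterion: percent growth below 10, measured after cells in 96-well plates were exposed to a single compound concentration for 48 hours.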 Activity calls are given as the source filed them.

What was measured:
Experiment in all cases: NCI-60 one-dose screen, 48 h (100 = growth as untreated, 0 = no growth, -100 = all killed)
Settings in all cases: 10 µM unless noted
[1] = system: SR leukemia
[2] = system: RPMI-8226 leukemia
[3] = system: OVCAR-8 ovarian
[4] = system: OVCAR-5 ovarian
[5] = system: OVCAR-4 ovarian
[6] = system: SK-OV-3 ovarian
[7] = system: IGROV1 ovarian
[8] = system: OVCAR-3 ovarian
[9] = system: HS 578T breast
[10] = system: NCI/ADR-RES ovarian
[11] = system: T-47D breast
[12] = system: BT-549 breast
[13] = system: MDA-MB-435 melanoma
[14] = system: SW-620 colon
[15] = system: MCF7 breast
[16] = system: HCT-116 colon
[17] = system: HCC-2998 colon
[18] = system: KM12 colon

Measured: growth

NS(=O)(=O)c1ccc(-n2cc(CC=O)nn2)cc1
inactive: [1] 101% | [2] 109% | [3] 106% | [4] 104% | [5] 101% | [6] 112% | [7] 102% | [8] 109% | [9] 104% | [10] 104% | [11] 102% | [12] 111% | [13] 102% | [14] 109% | [15] 93.6% | [16] 108% | [17] 97.9% | [18] 112%

Oc1ccccc1-c1nnc(SCc2ccc(O)c3ncccc23)n1-c1ccccc1
active: [6] 8.88% | [7] 6.65% | [10] 6.23% | [11] 6.93% | [15] 3.11%
inactive: [1] 25.2% | [2] 12.2% | [3] 15.5% | [4] 33% | [5] 16.3% | [8] 18.7% | [9] 21.3% | [12] 25.2% | [13] 14.4% | [14] 14.9% | [16] 12.6% | [17] 29% | [18] 15.4%

CCOP(=O)(OCC)OC[C@]12CCC(C)(C)C[C@H]1C1=CC[C@@H]3[C@@]4(C)C/C(=C\c5cccnc5)[C@H](OP(=O)(OCC)OCC)C(C)(C)[C@@H]4CC[C@@]3(C)[C@]1(C)CC2
inactive: [3] 28.9% | [4] 50.1% | [5] 27.6% | [6] 34.8% | [7] 42.6% | [8] 28.5% | [9] 61.1% | [10] 52.3% | [11] 16.1% | [12] 33.4% | [13] 31.2% | [14] 25.9% | [16] 11.1% | [17] 33.1% | [18] 23.6%
active: [1] 3.36% | [2] -10.3% | [15] 6.1%

C=C1C(=O)O[C@@H]2C[C@@H](C)[C@H](OC)CC(=O)[C@](C)(OC(C)=O)C[C@H](OC(=O)/C(C)=C\C)[C@@H]12
active: [1] 1.2% | [16] 5.78%
inactive: [2] 68.3% | [3] 59% | [4] 115% | [5] 82.3% | [6] 96.8% | [7] 90.1% | [8] 21.4% | [9] 103% | [10] 100% | [11] 46.9% | [12] 83.7% | [13] 82.8% | [14] 15.6% | [15] 56.5% | [18] 93.7%

CC[C@H](C)[C@H]1NC(=O)[C@@H]([C@H](O)C(C)C)NC(=O)[C@@H](C)N(C)C(=O)[C@H](C)N(C)C(=O)[C@H](CC(C)C)NC(=O)[C@H](CC(C)C)N(C)C(=O)[C@H](C)N(C)C1=O
inactive: [7] 10.5% | [10] 11.4% | [18] 16%
active: [1] 5.76% | [2] -13.8% | [3] 4.14% | [4] 6.87% | [5] 8.31% | [6] -9.12% | [8] 6.47% | [9] 5.82% | [11] -6.92% | [12] -4.47% | [13] 5.17% | [14] 5.6% | [15] 1.66% | [16] 1.42%

N#Cc1c(-c2cccs2)cc(-c2cnccn2)nc1SCC(=O)NNC(=S)Nc1ccc(F)cc1
inactive: [1] 85.1% | [2] 105% | [3] 104% | [4] 109% | [5] 96.3% | [6] 121% | [7] 106% | [8] 122% | [9] 109% | [10] 106% | [11] 102% | [12] 118% | [14] 105% | [15] 86.1% | [16] 102% | [17] 109% | [18] 101%

COc1ccc(N2CCN(C(=O)CSc3ccc(-c4nc5cc(C)c(C)cc5[nH]4)cn3)CC2)cc1
inactive: [1] 43.6% | [2] 17.1% | [3] 56.4% | [4] 93.5% | [5] 37.6% | [6] 94.6% | [7] 68.2% | [8] 80.4% | [9] 94.8% | [10] 49.3% | [11] 21.5% | [12] 32.9% | [13] 73.1% | [14] 85.5% | [15] 42.8% | [16] 74.3% | [18] 53.2%

O=C(Nc1cc(F)cc2cccnc12)c1cnc(N2CCOCC2)cn1
inactive: [1] 38.5% | [2] 70.5% | [3] 79.4% | [4] 65.6% | [5] 17.9% | [6] 95.2% | [7] 25.5% | [9] 98.3% | [10] 78.2% | [11] 23.9% | [12] 72.4% | [13] 90.9% | [14] 51.3% | [17] 107% | [18] 99.1%
active: [8] 9.55% | [15] 2.58% | [16] 9.63%
